In PubChem BioAssay AID1159580 (chemical genetic matrix, 2015):
Values joined by “and” are separate entries in the source; they are usually repeats but may differ in a detail not shown here. Equal values may be shown once. In all, about 5,500 compounds went through this assay and about 2,000 (36%) were called active. About 18% were inconclusive and are not listed. Cut-off read from the data, not from the text of the source: active = normalized growth mostly below about 0.91 (no sharp cut-off); inconclusive = no clear call, values can overlap the other calls; inactive = mostly above about 0.92. Some of the results follow.

Experiment: chemical genetic growth profiling, strain panel (AID 1159580);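 note: tested at 20 µM; growth read once vehicle control cultures reached saturation at 30 °C; 1 = growth at the plate median or of vehicle wells; lower values mean less growth of the strain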
Conditions: S. cerevisiae deletion strains, growth OD

Measured: normalized growth

CN(C)CCOC(=O)C(c1ccccc1)C1(O)CCCC1 (stereo not drawn)
inactive: locus YAL013W, strain DEP1, stronger effect = lower value 1.01 | locus YAL021C, strain ccr4, stronger effect = lower value 0.987 | locus YAL026C, strain drs2, stronger effect = lower value 1.03 | locus YAL030W, strain snc1, stronger effect = lower value 0.99 | locus YBL061C, strain skt5, stronger effect = lower value 0.995 | locus YBR009C, strain hhf1, stronger effect = lower value 1 | locus YBR021W, strain FUR4, stronger effect = lower value 0.991 | locus YBR023C, strain chs3, stronger effect = lower value 1 | locus YBR171W, strain sec66, stronger effect = lower value 0.97 | locus YBR229C, strain ROT2, stronger effect = lower value 0.998 | locus YBR231C, strain swc5, stronger effect = lower value 0.972 | locus YBR279W, strain paf1, stronger effect = lower value 0.992 | locus YCL011C, strain gbp2, stronger effect = lower value 1.01 | locus YCL016C, strain dcc1, stronger effect = lower value 1.03 | locus YCL029C, strain bik1, stronger effect = lower value 1.02 | locus YCL061C, strain MRC1, stronger effect = lower value 0.993 | locus YCL069W, strain vba3, stronger effect = lower value 0.991 | locus YCR088W, strain abp1, stronger effect = lower value 0.981 | locus YDL005C, strain med2, stronger effect = lower value 0.991 | locus YDL035C, strain GPR1, stronger effect = lower value 1.01 | locus YDL040C, strain nat1, stronger effect = lower value 0.974 | locus YDL074C, strain BRE1, stronger effect = lower value 1.02 | locus YDL101C, strain DUN1, stronger effect = lower value 0.998 | locus YDL185W, strain tfp1, stronger effect = lower value 1.01 | locus YDL192W, strain arf1, stronger effect = lower value 1.02 | locus YDR001C, strain nth1, stronger effect = lower value 0.963 | locus YDR069C, strain doa4, stronger effect = lower value 0.99 | locus YDR101C, strain arx1, stronger effect = lower value 1 | locus YDR137W, strain rgp1, stronger effect = lower value 1.04 | locus YDR150W, strain NUM1, stronger effect = lower value 0.998 | locus YDR159W, strain sac3, stronger effect = lower value 1.01 | locus YDR162C, strain NBP2, stronger effect = lower value 1.01 | locus YDR195W, strain ref2 0.925 | locus YDR297W, strain sur2, stronger effect = lower value 0.981 | locus YDR318W, strain mcm21, stronger effect = lower value 1.01 | locus YDR334W, strain swr1, stronger effect = lower value 0.984 | locus YDR335W, strain msn5, stronger effect = lower value 0.985 | locus YDR388W, stronger effect = lower value 1.01 | locus YDR392W, strain spt3, stronger effect = lower value 1.08 | locus YDR502C, strain sam2, stronger effect = lower value 1.02 | locus YEL003W, strain gim4, stronger effect = lower value 0.978 | locus YEL037C, strain rad23, stronger effect = lower value 0.984 | locus YEL061C, strain CIN8 (second series), stronger effect = lower value 0.984 | locus YEL061C, strain CIN8, stronger effect = lower value 1 | locus YER015W, strain faa2, stronger effect = lower value 0.999 | locus YER016W, strain bim1, stronger effect = lower value 1.01 | locus YER110C, stronger effect = lower value 1.02 | locus YER111C, strain swi4, stronger effect = lower value 0.971 | locus YER155C, strain BEM2 (second series), stronger effect = lower value 1 | locus YER155C, strain BEM2, stronger effect = lower value 0.996 | locus YER167W, strain BCK2, stronger effect = lower value 1 | locus YFR010W, strain ubp6, stronger effect = lower value 0.962 | locus YGL078C, strain dbp3, stronger effect = lower value 1.01 | locus YGL086W, strain mad1, stronger effect = lower value 1.02 | locus YGL167C, strain pmr1, stronger effect = lower value 0.974 | locus YGL173C, strain kem1, stronger effect = lower value 0.989 | locus YGL227W, strain vid30, stronger effect = lower value 0.988 | locus YGL240W, strain doc1, stronger effect = lower value 0.963 | locus YGL248W, strain PDE1, stronger effect = lower value 1.01 | locus YGL253W, strain hxk2, stronger effect = lower value 1 | locus YGR135W, strain pre9, stronger effect = lower value 1.03 | locus YGR252W, strain gcn5, stronger effect = lower value 0.964 | locus YHR013C, strain ard1, stronger effect = lower value 1.02 | locus YHR027C, strain rpn1, stronger effect = lower value 1.01 | locus YHR030C, strain SLT2, stronger effect = lower value 1 and 0.988 | locus YHR079C, strain IRE1 (second series), stronger effect = lower value 1.01 | locus YHR079C, strain IRE1, stronger effect = lower value 1 | locus YHR094C, strain hxt1, stronger effect = lower value 1.02 | locus YHR129C, strain ARP1, stronger effect = lower value 1 | locus YHR142W, strain chs7, stronger effect = lower value 0.985 | locus YHR200W, strain rpn10, stronger effect = lower value 1.02 | locus YIL066C, strain RNR3, stronger effect = lower value 1.01 | locus YIL073C, strain SPO22, stronger effect = lower value 1.02 | locus YIL125W, strain kgd1, stronger effect = lower value 1.01 | locus YIR030C, strain dcg1, stronger effect = lower value 1.03 | locus YJL092W, strain hpr5, stronger effect = lower value 0.981 | locus YJL095W, strain BCK1 (second series), stronger effect = lower value 0.996 | locus YJL095W, strain BCK1, stronger effect = lower value 1.02 and 0.991 | locus YJL115W, strain asf1, stronger effect = lower value 0.97 | locus YJL129C, strain trk1, stronger effect = lower value 0.96 | locus YJL134W, strain LCB3, stronger effect = lower value 1 | locus YJL154C, strain vps35, stronger effect = lower value 0.972 | locus YJL164C, strain tpk1, stronger effect = lower value 1.01 | locus YJL166W, strain qcr8, stronger effect = lower value 0.978 | locus YJL168C, strain set2, stronger effect = lower value 1.01 | locus YJL187C, strain SWE1 (second series), stronger effect = lower value 1.02 | locus YJR043C, strain POL32, stronger effect = lower value 1.01 | locus YJR066W, strain TOR1, stronger effect = lower value 0.995
